M1 antag: antagonists of rat M1 muscarinic receptor. Muscarinic acetylcholine receptor M1 (Rattus norvegicus), P08482. CHO-M1 cells, Fluo-4 calcium, ACh EC80 antagonist mode; hits give low values. AID 628, 2007. hit rate 3.4% among 64,000. B-score at 10 µM;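 active = calcium fluorescence response, raw or row-and-column corrected B-score, differing from the plate sample mean either way at a set confidence level, mostly lower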
Target sequence (P08482 whole entry, looked up): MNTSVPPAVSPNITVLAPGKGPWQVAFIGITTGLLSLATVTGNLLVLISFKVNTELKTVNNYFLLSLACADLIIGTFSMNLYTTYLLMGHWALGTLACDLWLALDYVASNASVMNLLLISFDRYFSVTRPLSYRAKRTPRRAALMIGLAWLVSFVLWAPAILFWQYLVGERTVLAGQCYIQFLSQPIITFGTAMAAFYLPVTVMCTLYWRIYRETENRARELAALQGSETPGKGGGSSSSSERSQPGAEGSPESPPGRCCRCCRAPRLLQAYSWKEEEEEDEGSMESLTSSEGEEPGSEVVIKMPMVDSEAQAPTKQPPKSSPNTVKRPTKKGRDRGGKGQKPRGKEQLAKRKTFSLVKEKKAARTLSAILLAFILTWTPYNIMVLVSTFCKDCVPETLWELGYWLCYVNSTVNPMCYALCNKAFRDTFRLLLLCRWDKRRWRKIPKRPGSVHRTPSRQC
M1 ag: M1 muscarinic receptor agonists, primary screen, CHO-M1 cells, Fluo-4 calcium, agonist mode. Fluo-4 calcium fluorescence; hits give high values. B-score at 10 µM. hit rate 3% among 64,000. AID 626, 2007;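 active = fluorescence rise, raw or as B-score row- and column-corrected plate score, outside the 99.7% band of its plate's samples, either direction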
Cav3 T inh: Cav3.2 calcium influx blockers – cell-based, Fluo-4 calcium fluorescence, FDSS, MLSMR library, primary screen | Cav3.2-expressing cells; hits give low values | AID 449739, 2010 | hit rate 4% among 100,000 | B-score at 10 µM;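 active = single-dose well whose peak fluorescence ratio is a statistical outlier from its plate by either plate-standardised score or position-corrected B-score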
Pyk2 oligo antag: antagonists of Pyk2 self-association, primary screen, Q293 cells, FERM NanoBiT luminescence, HTS. Protein-tyrosine kinase 2-beta (Homo sapiens), Q14289. hits give low values. z-score (the deposit names both 25 µM and 10 µM). hit rate 0.83% among 99,000;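 active = Z-score of -3 or lower, scaled per plate to the spread of control and sample wells; inactive = z-score above -3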;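 note: negative z-score means lost luminescence so less FERM oligomerization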
The depositor's hits bear a star; x = not tested or not shown. Hits are enriched below; roughly 7.1% of the tested compounds scored in any of these assays.

SMILES	M1 antag	M1 ag	Cav3 T inh	Pyk2 oligo antag
Cc1ccc2nc3c(cc(C(=O)NCc4cccnc4)c(=N)n3C(C)C)c(=O)n2c1	-0.0136	0.711	x	x
COCCn1c(=NC(=O)CSC(C)=O)sc2cc(OC)ccc21	-0.103	0.038	-5.94*	x
COc1ccc(OC)c(C(c2nnnn2C2CCCC2)N2CCN(c3ccc(F)cc3)CC2)c1 (centres undefined)	0.056	-0.186	-9.36*	-3.25*
Cc1ccc(Cn2c(Cc3ccccc3)nc3ccccc32)cc1	x	x	-5.03*	-1.05
O=C(OCn1nnc2ccccc2c1=O)c1cn(-c2ccccc2)nc1-c1cccnc1	-0.926	1.06	x	-4.07*
COc1cccc2c(=O)n(CC(=O)Nc3cccc(F)c3)ccc12	0.403	0.721	0.87	x
COc1ccc(S(=O)(=O)Nc2ccc(F)c(F)c2)cc1Cl	0.00944	-1.18	-3.76	-1.19
COc1ccccc1-c1nnc2sc(COc3ccc(Cl)cc3)nn12	-0.239	0.688	-2.78*	-0.56
Cc1c(C(=O)NCc2ccc3c(c2)OCO3)oc2ccccc12	x	x	-5.64*	-0.39
COC(=O)/C(=C(/F)Sc1cc(C)c(O)c(C)c1)C(F)(F)F	x	x	-0.0867	0.18
CCCc1cc(=O)oc2cc(C)cc(O)c12	x	x	-1.47	-2.31
O=C(CCCOc1ccccc1)N1CCN(c2ccc(F)cc2)CC1	x	x	-7.78*	1.03
Cc1ccc(S(=O)(=O)/C(C#N)=C/c2c(N3CCC(C(N)=O)CC3)nc3ccccn3c2=O)cc1	x	x	2.55	-1.02
COc1ccc(O)c(/C=N/Nc2nc(Nc3ccccc3)nc(-n3nc(C)cc3C)n2)c1	x	x	-4.45*	-1.75
COCc1nc2ccccc2n1Cc1ccccc1	0.0757	0.0176	-0.18	0.17
Cc1ccc(S(=O)(=O)N2CCC(=O)N(CCOC(=O)Nc3ccc(C)c(C)c3)CC2)cc1	x	x	-0.868	x
Cc1ccc(C(=O)OCc2ccc3c(c2)OCO3)cc1S(=O)(=O)N1CCCCC1	x	x	-4.09*	-0.57
O=C(Nc1ccc2c(c1)OCCO2)C1CCCN(S(=O)(=O)Cc2ccccc2)C1 (centres undefined)	-0.655	-0.513	-0.0352	0.02
COc1cccc(N2C(=O)C(O)=C(C(C)=O)C2c2ccc(OC)c(OC)c2)c1 (centres undefined)	0.567*	0.198	0.297	1.69
S=C(c1ccc(-c2ccccc2Cl)o1)N1CCOCC1	1.08*	0.801	-1.82	0.02
Cc1ccc(CCP(=O)(O)CN2CCCCC2)cn1	0.602	-0.135	x	x
CCC(C)C(NC(=O)C1CCC(C)CC1)C(=O)Nc1cc(OC)ccc1OC (centres undefined)	x	x	-0.749	-1.8
CN(C)S(=O)(=O)N(CC(=O)Nc1cccc(F)c1)c1ccccc1	x	x	-1.11	-0.39
CCOC(=O)c1cnc2ccc(C)cc2c1Sc1ccccc1	x	x	-0.817	-1.97
Cc1nc(P(=O)(c2ccccc2)c2ccccc2)c(N2CCOCC2)o1	0.571	0.174	0.93	0.01
SMILES	M1 antag	M1 ag	Cav3 T inh	Pyk2 oligo antag
O=c1c2ccccc2nc(-c2ccccc2)n1Cc1ccco1	-0.643	-1.45	-0.215	-1.56
Cc1ccc(C2Oc3ccccc3C3=C2C(c2cccs2)n2ncnc2N3)cc1 (centres undefined)	x	x	-4.61*	-1.99
CSCc1nnc(NC(=O)c2ccc(S(=O)(=O)N(CC(C)C)CC(C)C)cc2)o1	0.437	-0.865	-6.02*	x
CCOc1cc(-c2c(C#N)c(N)nc3c2CCCC3C)ccc1O (centres undefined)	-0.456	0.189	-3.02	-3.07*
O=C1CN(C(=O)COC(=O)c2ccccc2NCc2ccco2)c2ccccc2N1	x	x	-3.8*	-0.04
CC(C)(C)c1ccc(-c2nnc3sc(-c4ccncc4)nn23)cc1	8.91*	-0.621	0.0591	-0.92
CC(c1ccco1)N(C(=O)CSc1ccc(Br)cc1)c1ccccn1 (centres undefined)	0.378	0.431	-4.54*	-0.25
CCOC(=O)Cn1c(C(=O)OCC)cc2sccc21	0.556	0.857	-0.426	-0.75
CC1CCc2c(sc(NC(=O)CN3CCN(C(=O)c4ccco4)CC3)c2C#N)C1 (centres undefined)	x	x	-0.664	-0.2
N/C(=N\OS(=O)(=O)c1ccc(Br)cc1)c1ccncc1	x	x	0.676	0.43
CCCC(=O)N1CCN(c2ccc([N+](=O)[O-])c(NC(C)c3ccccc3)c2)CC1 (centres undefined)	x	x	-6.28*	-2.72
COc1ccc(CNC(=O)C(=O)NCC2OCCN2S(=O)(=O)c2cccs2)cc1 (centres undefined)	x	x	-4.87*	x
Cc1nnc(NC(=O)c2ccc(S(=O)(=O)N(C)Cc3ccccc3)cc2)o1	-1.97	0.0643	0.412	-1.53
COC(=O)C1=C(C(=O)OC)[N+]2=C3N(C(=O)NC2(C)C)[C@H](CO)C[C@@]32c3ccccc3N(Cc3ccccc3)[C@@H]12	x	x	-1.59	x
CN(C)c1ccc(-c2nn3c(C4CCCCC4)nnc3s2)cc1	0.899	-1.03	-0.652	-3.64*
O=C(Cc1ccc(-n2c(=S)[nH]c3ccccc3c2=O)cc1)N1CCN(c2ccccc2)CC1	x	x	-0.0361	0.91

High-throughput results (PubChem)
